Assay results as given in PubChem BioAssay (NCATS).
Records with an inconclusive call do not appear. The source made the active and inactive calls. Calls come from the whole dose curve; as a rule, active = well fitted curve in the direction sought with a large enough effect; inconclusive = small, poorly fitted or top-dose-only effect, or another doubt; inactive = no such curve, though single readings can be large; an effect the other way counts as inactive or inconclusive.

Experiments:
[1] = Quantitative High-Throughput drug screen in 47 multiple myeloma cell lines against the NCATS MIPE library collection: KMS27_JCRB cell viability assay (AID 1918970); details: KMS27 myeloma cells, CellTiter-Glo ATP viability, 48 h; viability (% of DMSO): at 45.8 µM (top of the series); note: nearly all actives have a fitted effect of over 30% in size
In short: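 Each line is seeded at 500 cells per well and treated with library compounds for 48 hours under 37 °C, 5% CO2. CellTiter-Glo is then added for 5 min at room temperature before median relative luminescence is recorded.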

[2] = Quantitative High-Throughput drug screen in 47 multiple myeloma cell lines against the NCATS MIPE library collection: KMS12BM_JCRB cell viability assay (AID 1918971); note: nearly all actives have a fitted effect of over 35% in size
In short: (§1)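 We plated 500 myeloma cells per well, pinned in MIPE 4.0 compounds, and incubated for 48 hours at 37C. ATP was then quantified with CellTiter-Glo, with DMSO and media-only wells defining 100% and 0%.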

[3] = Quantitative High-Throughput drug screen in 47 multiple myeloma cell lines against the NCATS MIPE library collection: KMS12PE_JCRB cell viability assay (AID 1918972); note: nearly all actives have a fitted effect of over 30% in size
In short: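 CellTiter-Glo luminescence (ATP) after 48 h compound exposure, 37C/5% CO2; 500 cells/well; MIPE 4.0 approved/investigational drugs pinned in; DMSO = 100%, media only = 0% viability.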

[4] = Quantitative High-Throughput drug screen in 47 multiple myeloma cell lines against the NCATS MIPE library collection: KMS20_JCRB cell viability assay (AID 1918973); note: nearly all actives have a fitted effect of over 45% in size
In short: (§2)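 Relative luminescence from CellTiter-Glo served as the viability signal, referenced to DMSO-treated (100%) and cell-free medium (0%) controls. Treatment lasted 48 hours at 37C with 500 cells per well.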

[5] = Quantitative High-Throughput drug screen in 47 multiple myeloma cell lines against the NCATS MIPE library collection: KMS26_JCRB cell viability assay (AID 1918975); note: nearly all actives have a fitted effect of over 45% in size
In short: as §1

[6] = Quantitative High-Throughput drug screen in 47 multiple myeloma cell lines against the NCATS MIPE library collection: MMM1_PLB cell viability assay (AID 1918976); note: nearly all actives have a fitted effect of over 35% in size
In short: (§3)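 500 cells/well; MIPE 4.0 drugs pin-transferred; 48 h, 37C, 5% CO2. CellTiter-Glo, 5 min RT, luminescence. Controls: DMSO 100%, media 0%.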

[7] = Quantitative High-Throughput drug screen in 47 multiple myeloma cell lines against the NCATS MIPE library collection: MOLP8_DSMZ cell viability assay (AID 1918977); note: nearly all actives have a fitted effect of over 45% in size
In short: as §3

[8] = Quantitative High-Throughput drug screen in 47 multiple myeloma cell lines against the NCATS MIPE library collection: NCIH929_DSMZ cell viability assay (AID 1918978); note: nearly all actives have a fitted effect of over 35% in size
In short: as §3

[9] = Quantitative High-Throughput drug screen in 47 multiple myeloma cell lines against the NCATS MIPE library collection: Karpas25_ECACC cell viability assay (AID 1918968; note: nearly all actives have a fitted effect of over 35% in size)
In short: as §2

[10] = Quantitative High-Throughput drug screen in 47 multiple myeloma cell lines against the NCATS MIPE library collection: KMS21BM_JCRB cell viability assay (AID 1918974); details: ATP luminescence, 48 h; viability: at 45.8 µM (top of the series)
In short: as §2

Measured: Potency
Potency is the fitted concentration of half-maximal effect.

O=C1NCCc2[nH]c(-c3ccncc3)cc21
active: [1] 1.32 µM | [2] 3.72 µM | [3] 6.62 µM | [4] 2.64 µM | [5] 3.32 µM | [6] 16.6 µM | [7] 1.66 µM | [8] 2.64 µM

COc1cc(OC)c(NC(=O)Nc2cc(C)on2)cc1Cl
active: [9] 14.8 µM
inactive: [5] | [8]

Cn1cc(-c2ccc3ncc(Cc4ccc5ncccc5c4)n3n2)cn1
inactive: [9] | [5] | [7] | [8]

CC(C)(O)[C@H]1CC[C@@](C)([C@H]2[C@@H](O)C[C@@]3(C)[C@@H]4C[C@H](O[C@@H]5O[C@H](CO)[C@@H](O)[C@H](O)[C@@H]5O)[C@H]5C(C)(C)[C@@H](O[C@@H]6OC[C@@H](O)[C@H](O)[C@@H]6O)CC[C@@]56C[C@@]46CC[C@]23C)O1
inactive: [9] | [4] | [5] | [7] | [8]

CCCCCCCN(CC)CCCC(O)c1ccc(NS(C)(=O)=O)cc1 (stereo not given)
inactive: [2]
active: [1] 20.9 µM | [3] 16.6 µM

CC(O)(C#Cc1ccc2c(c1)N(c1nc(N)ncc1Cl)CC2)c1nccs1 (stereo not given)
active: [9] 3.72 µM | [4] 2.64 µM | [10] 0.332 µM | [6] 20.9 µM | [8] 1.18 µM

O=[N+]([O-])c1cn2c(n1)OC[C@@H](OCc1ccc(OC(F)(F)F)cc1)C2
inactive: [9] | [3] | [5] | [7] | [8]
active: [6] 8.33 µM

Cc1cn([C@@H]2O[C@H](CO)[C@@H](O)[C@H]2F)c(=O)[nH]c1=O
active: [3] 13.2 µM
inactive: [9] | [8]

COC(=O)C1C2CC3c4[nH]c5cc(OC)ccc5c4CCN3CC2CC(OC(=O)c2cc(OC)c(OC)c(OC)c2)C1OC (stereo not given)
inactive: [5]
active: [9] 23.5 µM | [3] 18.7 µM | [6] 20.9 µM

CCN1CCN(C(=O)N[C@H](C(=O)N[C@@H]2C(=O)N3C(C(=O)O)=C(CSc4nnnn4C)CS[C@@H]23)c2ccc(O)cc2)C(=O)C1=O
inactive: [9] | [4] | [5] | [8]

CCCCCCCCCCCCCCCC(=O)OC[C@@H](NC(=O)C(Cl)Cl)[C@H](O)c1ccc([N+](=O)[O-])cc1
inactive: [1] | [2] | [3] | [4] | [10] | [7]

COc1cccc2c1C(=O)c1c(O)c3c(c(O)c1C2=O)C[C@@](O)(C(=O)CO)C[C@H]3O[C@H]1C[C@H](N)[C@H](O)[C@H](C)O1
active: [1] 0.743 µM | [2] 0.166 µM | [3] 1.48 µM | [4] 0.0526 µM | [5] 0.296 µM | [6] 0.148 µM | [7] 0.187 µM | [8] 0.0935 µM

c1coc(CNc2ncnc3nc[nH]c23)c1
active: [6] 1.87 µM
inactive: [9] | [4] | [10] | [5] | [8]

O=c1c(O)c(-c2ccc(O)c(O)c2)oc2cc(O)ccc12
active: [9] 8.33 µM | [2] 26.4 µM | [6] 26.4 µM | [7] 18.7 µM | [8] 18.7 µM

CCCCCCCCc1ccc(CCC(N)(CO)CO)cc1
active: [1] 6.62 µM | [2] 14.8 µM | [3] 7.43 µM | [4] 3.72 µM | [6] 13.2 µM | [7] 14.8 µM | [8] 7.43 µM

CN(C)CC[C@H](c1ccc(Cl)cc1)c1ccccn1
inactive: [9] | [5] | [8]

CCOc1cc2ncc(C#N)c(Nc3ccc(OCc4ccccn4)c(Cl)c3)c2cc1NC(=O)C=CCN(C)C
active: [1] 0.264 µM | [2] 5.26 µM | [3] 0.264 µM | [4] 0.935 µM | [5] 18.7 µM | [8] 0.833 µM

C=CCNc1c(O)cc2c(O)c1C[C@@H](C)C[C@H](OC)[C@@H](O)[C@@H](C)C=C(C)[C@H](OC(N)=O)[C@@H](OC)C=CC=C(C)C(=O)N2
active: [1] 0.148 µM | [2] 0.332 µM | [3] 0.105 µM | [4] 0.372 µM | [5] 1.32 µM | [6] 8.33 µM | [7] 0.332 µM | [8] 0.418 µM

CCN(CC)CCCCNc1ncc2c(n1)N(C)C(=O)N(c1c(Cl)c(OC)cc(OC)c1Cl)C2
inactive: [3] | [8]
active: [9] 16.6 µM | [6] 9.35 µM

c1ccc(CNc2nc(NCc3ccccc3)c3ccccc3n2)cc1
active: [1] 5.9 µM | [2] 29.6 µM | [3] 5.9 µM | [4] 8.33 µM | [5] 26.4 µM | [6] 16.6 µM | [7] 18.7 µM | [8] 8.33 µM

CCc1cnn2c(NCc3ccc[n+]([O-])c3)cc(N3CCCC[C@@H]3CCO)nc12
active: [1] 0.0187 µM | [2] 0.0264 µM | [3] 0.0332 µM | [4] 0.0209 µM | [10] 0.0132 µM | [6] 0.0296 µM | [7] 0.0118 µM | [8] 0.0235 µM

O=C1CSC(=O)N1C(CCc1ccncc1)COc1ccc(-c2cccc([N+](=O)[O-])c2)cc1 (stereo not given)
active: [2] 7.43 µM | [4] 10.5 µM | [5] 4.18 µM | [6] 4.18 µM | [8] 18.7 µM
inactive: [1] | [3]

COc1cc(C)c(C=CC(C)=CC=CC(C)=CC(=O)O)c(C)c1C
inactive: [9] | [5] | [8]

O=c1ccn([C@@H]2O[C@H](CO)[C@H](O)[C@@H]2F)c(=O)[nH]1
inactive: [3] | [4] | [10] | [5] | [7]
active: [9] 9.35 µM | [6] 2.64 µM | [8] 11.8 µM

COC(=O)[C@H](CCCN=C(N)N)NS(=O)(=O)c1ccc(C)cc1
inactive: [1] | [2] | [3] | [4] | [10] | [8]

C=CC1=C(C(=O)O)N2C(=O)[C@@H](NC(=O)C(=NO)c3csc(N)n3)[C@H]2SC1
inactive: [9] | [2] | [5] | [8]

Cn1cc(C=CC(=O)c2cccc(F)c2)cc1C=CC(=O)NO
active: [9] 8.33 µM | [3] 14.8 µM | [10] 4.69 µM | [5] 16.6 µM | [7] 16.6 µM | [8] 20.9 µM

C=C1CCC2[C@](C)(CO)C(O)CC[C@]2(C)C1CC=C1C(=O)OCC1O (stereo not given in full)
inactive: [9] | [3]

C[C@H](NC(=O)C(C#N)=Cc1cccc(Br)n1)c1ccccc1
active: [1] 13.2 µM | [2] 4.69 µM | [3] 16.6 µM | [4] 2.35 µM | [6] 7.43 µM | [7] 2.35 µM | [8] 1.66 µM

C[C@H](NC(=O)[C@@H](O)c1cc(F)cc(F)c1)C(=O)N[C@@H]1C(=O)N(C)c2ccccc2-c2ccccc21
inactive: [9] | [4] | [5] | [7]

OCCN1C[C@H](O)[C@@H](O)[C@H](O)[C@@H]1CO
inactive: [9] | [2] | [5] | [8]

CC(=CC(=O)Nc1ccccc1C(=O)O)c1ccc2ccccc2c1
active: [9] 20.9 µM | [3] 23.5 µM | [8] 7.43 µM
inactive: [10]

N#CC(=C(O)c1ccc(Cl)cc1Cl)c1nc2cc(Cl)ccc2c(=O)[nH]1
inactive: [1] | [2] | [3] | [4] | [6] | [7] | [8]

CC(=O)NC(CS)C(=O)O (stereo not given)
inactive: [9] | [4] | [8]
active: [6] 18.7 µM

CN1CCc2c(c3ccccc3n2Cc2ccc(C(=O)NO)cc2)C1
active: [9] 10.5 µM | [2] 16.6 µM | [5] 20.9 µM | [8] 10.5 µM

C=C1C[C@@]2(O)O[C@@]3(C[C@H]2C(C)C)[C@H](C)CC[C@H]13
inactive: [1] | [2] | [3] | [4] | [7] | [8]

CC(C)(O)CC[C@@H](O)[C@](C)(O)[C@H]1CC[C@@]2(O)C3=CC(=O)[C@@H]4C[C@@H](O)[C@@H](O)C[C@]4(C)[C@@H]3CC[C@]12C
inactive: [1] | [3] | [4] | [8]

O=C(c1ccc(F)cc1)N1CCC[C@H](c2nc(-c3ccc(F)cc3)no2)C1
inactive: [1] | [3] | [4] | [5] | [7] | [8]

Cn1cc(C[C@@H](N)C(=O)O)c2ccccc21
active: [2] 2.29 µM | [6] 0.645 µM | [7] 0.115 µM
inactive: [1] | [8]

CCOC(=O)N1CCN([N+]([O-])=NOc2ccc([N+](=O)[O-])cc2C#N)CC1
active: [1] 0.372 µM | [2] 1.48 µM | [3] 0.833 µM | [5] 0.935 µM | [6] 0.526 µM | [8] 2.96 µM

Cc1cc(Nc2ncc3c(n2)N(C)C(=O)N(c2cc(NC(=O)c4cccc(C(F)(F)F)c4)ccc2C)C3)n(C)n1
active: [1] 1.87 µM | [2] 0.526 µM | [3] 1.05 µM | [5] 5.9 µM | [7] 0.296 µM | [8] 1.05 µM

N#CC(=Cc1ccc(O)c(O)c1)C(=O)NCc1ccccc1
active: [1] 0.833 µM | [4] 8.33 µM | [6] 3.32 µM
